# Results reported in the supplement of paper PMC3724861.
# The sample as a whole holds a higher share of hits than the screen did. The true hit rate is not given. A number with no mark means an inactive call.
# Test system: T1, Caupolican (Caup) homeodomain DNA-binding domain
# T1 sequence: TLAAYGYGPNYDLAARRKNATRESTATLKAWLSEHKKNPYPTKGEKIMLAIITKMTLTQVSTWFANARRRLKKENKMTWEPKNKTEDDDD
# Test: PBM E-score (8-mer, recovered from the published 9-mer minima) (E-score (dimensionless, -0.5 to 0.5)); Drosophila protein; higher = stronger relative binding preference, active = 0.31 or more
# In short: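 An enrichment score, with higher meaning stronger, expresses relative binding preference for each short DNA word. The protein used was Caup's homeodomain DNA-binding domain (residues 214-303), produced by in vitro transcription and translation and tested at 100 nM on custom-designed protein binding microarrays. The 8-mer values were recovered from published 9-mer scores, each equal to the lower of its two constituent 8-mer scores.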
row,Sequence,PBM E-score
1,CTGTCAAC,0.186
2,ATTGTGTA,0.283
3,GCGCCGAC,-0.199
4,CCCACAGG,-0.142
5,CTGTCGAC,0.0515
6,AGTACTAT,0.165
7,TAACACAA,0.319 (active)
8,AACAACTG,0.208
9,ATGACATA,0.379 (active)
10,TCTTGTCA,0.329 (active)
11,AGCGGCGG,-0.225
12,CGCATGTA,0.352 (active)
13,AGACATGC,0.303
14,TCTTACAA,0.246
15,AATGCATA,0.0394
16,AGCATGTC,0.376 (active)
17,AAACTTGG,-0.0323
18,ACCTACCC,-0.14
19,CCGCAGAA,-0.0611
20,ACTATAAT,0.162
21,ACTTTACC,0.122
22,AAGTAACA,0.306
23,TAGGTTAA,0.0795
24,AGAACATG,0.406 (active)

row,Sequence,PBM E-score
1,ACTATGTA,0.312 (active)
2,ATGTATTA,0.373 (active)
3,GCACATGA,0.182
4,AATACAGA,0.18
5,CATACCGC,-0.0667
6,CCGCGTCA,-0.126
7,AATACATA,0.362 (active)
8,AACAAGCA,0.308
9,AAATGGTA,0.174
10,CACATGAA,0.226
11,AAGCACCG,-0.0685
12,GGGAGTAA,0.0271
13,CCGAGTAG,-0.0123
14,GCAAGTTA,0.0766
15,AATCGTGT,0.324 (active)
16,ACATAAAT,0.318 (active)
17,GACATGAA,0.318 (active)
18,CTTGTTAC,0.365 (active)
19,ACCAACCC,-0.0241
20,ATGTAACC,0.275
21,CGTATGTA,0.289
22,ACATCAAA,0.26
23,GTTGTATA,0.347 (active)
24,ATAAACAG,0.147

row,Sequence,PBM E-score
1,AACATAAA,0.286
2,ATCGTGGA,-0.0656
3,ACCCATCG,-0.0141
4,ACAAGAAG,0.183
5,CAATAACA,0.238
6,AAGCTCCT,-0.0876
7,CCTCCAAG,-0.0978
8,GAGGTTGC,-0.184
9,CTACAAGC,0.29
10,AGACGTGG,-0.0599
11,GTGACACA,0.245
12,GCCCTGCA,-0.173
13,ACCAATCC,-0.0418
14,TCAGTGAA,-0.0554
15,GTTAGTAA,0.177
16,AAACTACC,0.168
17,TGTATACA,≥ 0.356 (active)
18,GCGTGTCA,0.284
19,AGGACATG,0.38 (active)
20,GAACACTA,0.103
21,CTCATAAA,0.05
22,TAAAAAGA,0.0988
23,CGAACGAC,0.0606
24,CTGTTTAA,0.111

row,Sequence,PBM E-score
1,TATAACAA,0.306
2,ATACATTA,0.219
3,AAGGTACC,-0.127
4,ATGTAAAA,0.354 (active)
5,GACGTGTA,0.344 (active)
6,CTACAAAA,0.123
7,ACAGGTAT,0.203
8,CCCGTGTA,0.25
9,GTAGCAAC,0.128
10,AAAGTATT,0.131
11,ACAAGCAT,0.377 (active)
12,GCTGCGGA,-0.178
13,AGGATGGA,-0.124
14,CATACAAG,0.3
15,ACATGGTG,0.366 (active)
16,GTACTACA,0.376 (active)
17,ACATGTAC,≥ 0.48 (active)
18,CCATGAAC,0.0647
19,CCAACAAG,0.196
20,CTTTCCTA,-0.094
21,AGTCATAA,0.146
22,GCAACGCC,-0.0458
23,AATTCAAG,0.118
24,AATGTACA,0.407 (active)

row,Sequence,PBM E-score
1,CTCGTCAA,0.0256
2,GAGTTTAC,-0.00241
3,CCGTGTAG,0.286
4,AACACGAG,0.266
5,AAGAACAT,0.357 (active)
6,CCGGAGAG,-0.159
7,ACCCTGGG,-0.105
8,AGTGTATC,0.186
9,ACATCATC,0.251
10,CATTCATA,0.179
11,ATGCCGGC,-0.134
12,TGAGCAAA,0.0543
13,GACCTCAA,0.0301
14,ACGTTTGG,0.0157
15,GAACATGC,0.354 (active)
16,GGTAGACA,0.117
17,GTGTCGTA,0.252
18,AAGGACTA,0.0433
19,ACAACACC,0.301
20,AGGGCGTC,-0.192
21,CCGTAACG,-0.1
22,ATAACATG,0.424 (active)
23,CTTATGTC,0.224
24,GTCAACGA,0.118

row,Sequence,PBM E-score
1,GGATGTAA,0.299
2,GAGGTACC,-0.137
3,ACCATGTC,0.408 (active)
4,ATGTACGG,0.211
5,CCGCTACC,-0.0854
6,AACGTGTC,0.257
7,AATTAACA,0.326 (active)
8,CGGTTGTA,0.209
9,GGTGTAAC,0.205
10,GATGTCGA,0.217
11,CACATGTC,0.387 (active)
12,CGTAACAA,0.243
13,CGTACCAA,0.0356
14,CGCTTTAC,0.0463
15,CCAATGGA,-0.156
16,GCAACATA,0.204
17,GAGTAACA,0.206
18,AACACGAA,0.293
19,GCAGTACA,0.196
20,CGCATGAC,-0.0417
21,AAAACAGT,0.11
22,ACTACATG,0.428 (active)
23,ACTGACCC,-0.14
24,CTATTAAC,0.178

row,Sequence,PBM E-score
1,AAATATGT,0.335 (active)
2,AGGTTGTG,0.133
3,ACACATGC,0.236
4,TTATCAAA,0.109
5,AGGAGGAG,-0.188
6,AGACATAT,0.264
7,GAGCTCTA,-0.0532
8,CGGGAAAA,-0.0322
9,CAGTTAAG,0.0884
10,AGATTGGC,-0.0959
11,ACATGCCT,0.254
12,GCGACAAC,0.224
13,CGGGATCC,-0.132
14,CATATTTA,0.178
15,GCGTAACA,0.221
16,AAGTTACC,0.148
17,CTGTGTCA,0.142
18,AACTAACT,-0.00416
19,AGATTAGC,-0.0125
20,TCAACAAA,0.157
21,GTTGTCCA,≥ 0.336 (active)
22,ACCTGCAA,-0.023
23,CCAAACGG,-0.223
24,CTGTGTTA,0.259

row,Sequence,PBM E-score
1,ACAAGAAC,0.316 (active)
2,GATGTTAC,0.295
3,ATAGTCCG,0.00249
4,GTTGTACA,0.388 (active)
5,GACATGCC,0.35 (active)
6,AGCATGAG,0.104
7,GGATGTAC,0.305
8,ACATACGT,0.206
9,CGACTATC,-0.0393
10,AACCGATG,0.0188
11,CCCTGTCG,-0.0227
12,ATACTACA,0.364 (active)
13,TATGTCCA,0.214
14,GCGGTGCC,-0.251
15,AGGAGTAT,0.00187
16,AAACATGA,0.409 (active)
17,TCGGCAAA,-0.0466
18,CGATTCAG,-0.0377
19,ACGCTGAG,-0.175
20,AAAACACG,0.303
21,GTTCGCGA,0.066
22,AGATGGTG,-0.0838
23,GTGTCATA,0.292
24,ACGTAACG,0.0522

row,Sequence,PBM E-score
1,AATCATGT,0.42 (active)
2,GCTGTTAA,0.0966
3,CTGTGTAC,0.272
4,AGGTAGAA,0.0148
5,AAGTTCGC,-0.11
6,GCCGGGTA,-0.161
7,AATATGTA,0.328 (active)
8,ATGTCGCC,0.208
9,CATGTGTA,0.308
10,GTGTCAAA,0.294
11,GTCAATCA,0.0914
12,GACATTTA,0.177
13,AGAACAGA,0.16
14,ATGATGTA,≥ 0.383 (active)
15,ACGTGTCG,0.301
16,CTGATGTA,0.251
17,ACACAGCT,0.109
18,CATGTAGC,0.332 (active)
19,ATATACAC,0.348 (active)
20,AACGTACA,≥ 0.337 (active)
21,AAGTTACA,0.261
22,AGACATCA,0.197
23,ACGTGTAT,0.353 (active)
24,CTCTGGAA,-0.12

row,Sequence,PBM E-score
1,GGTGTTTA,0.124
2,GAATTATA,0.109
3,CTGTAAAC,0.18
4,AGTAAACA,0.235
5,TCAGTACA,0.313 (active)
6,AATATACC,0.13
7,TGTACAAA,0.384 (active)
8,ACAGAAGA,0.101
9,GTACATTA,0.322 (active)
10,CGATGTCC,0.143
11,CCATCCCC,-0.241
12,GTGTAGTA,0.357 (active)
13,GTGTTAAA,0.246
14,ATAGGCCC,-0.176
15,ACTTGTAA,0.403 (active)
16,GTCGCGAA,0.00326
17,ATCGACGG,-0.105
18,CACATGAC,0.242
19,CCCATGTC,0.309
20,CCTACCGA,-0.0361
